{
  "source": "PubChem BioAssay AID720706",
  "about": "(Broad Institute, 2013)",
  "note": "Screen size: about 350,000 compounds; about 5,500 (1.6%) were called active.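 How the source made its calls: active means significant combined selectivity score with lowered wild-type GFP, culture density cut under 30%, mutant RFP and density less affected; inactive means any of these conditions unmet.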 This excerpt belongs to a sample that is enriched for actives.",
  "data": [
    {"test": "reduced GFP signal of wild-type E. coli, primary screen, bacterial rRNA inhibitor project, GFP/RFP fluorescence, OD600, single point (AID 720706)", "conditions": "E. coli WT GFP vs humanized-ribosome RFP mutants, 24 h; GFP signal change (wild-type ribosome): stronger effect = lower value, DMSO median 0, no signal -100; OD600 change: measured here: OD600 growth, DMSO median 0, no signal -100; RFP signal change: measured here: RFP humanized mutant strains, DMSO median 0, no signal -100, concentration not given here", "units": {"OD600 change": "%", "RFP signal change": "%"}, "values": [
      {"smiles": "COc1ccccc1CCNC(=O)CSc1nnc2ccc(-c3cccnc3)nn12", "GFP signal change (wild-type ribosome)": "-2.66% (inactive)", "OD600 change": 7.92, "RFP signal change": 10.5},
      {"smiles": "C/C=C/c1cnc2c(c1)C(=O)N([C@H](C)CO)C[C@H](C)[C@H](CN(C)C(=O)c1cccc(F)c1)O2", "GFP signal change (wild-type ribosome)": "2.26% (inactive)", "OD600 change": 2.83, "RFP signal change": -3.73},
      {"smiles": "O=C(NCc1ccc2c(c1)OCO2)c1c(-c2ccsc2)sc2ccccc12", "GFP signal change (wild-type ribosome)": "-2.63% (inactive)", "OD600 change": 5.46, "RFP signal change": -0.565},
      {"smiles": "C[C@@H]1CN([C@H](C)CO)C(=O)Cc2cc(NC(=O)C3CCCCC3)ccc2O[C@@H]1CN(C)Cc1ccc(C(F)(F)F)cc1", "GFP signal change (wild-type ribosome)": "-2.69% (inactive)", "OD600 change": 1.55, "RFP signal change": 2.15},
      {"smiles": "CCOC(=O)C1C(=O)NCC1c1ccccc1", "note": "(stereo not drawn)", "GFP signal change (wild-type ribosome)": "8.68% (inactive)", "OD600 change": -9.73, "RFP signal change": 1},
      {"smiles": "CNC[C@@H]1Oc2ccc(NC(C)=O)cc2CC(=O)N(C)C[C@@H]1C", "GFP signal change (wild-type ribosome)": "-0.631% (inactive)", "OD600 change": 1.55, "RFP signal change": 0.729},
      {"smiles": "COc1ccccc1OCCNc1cc(N2CCOCC2)ccc1[N+](=O)[O-]", "GFP signal change (wild-type ribosome)": "-27.3% (active)", "OD600 change": -18.1, "RFP signal change": -0.933},
      {"smiles": "Cc1noc(C)c1NC(=O)N(C)C[C@H]1OCCCC[C@@H](C)Oc2ccc(NC(=O)NC(C)C)cc2C(=O)N([C@@H](C)CO)C[C@H]1C", "GFP signal change (wild-type ribosome)": "-0.208% (inactive)", "OD600 change": -7.75, "RFP signal change": -1.31},
      {"smiles": "CC1CCCC(NC(=O)COC(=O)[C@@H]2CC(O)CN2S(=O)(=O)c2ccc3c(c2)OCCO3)C1C", "note": "(stereo partly drawn)", "GFP signal change (wild-type ribosome)": "-31.5% (active)", "OD600 change": -14.6, "RFP signal change": -2.13},
      {"smiles": "COCC(=O)N[C@H]1C=C[C@H](CC(=O)N2CCCCC2)O[C@H]1CO", "GFP signal change (wild-type ribosome)": "0.044% (inactive)", "OD600 change": 2.08, "RFP signal change": 0.319},
      {"smiles": "Cc1snc(SCc2c(F)cccc2Cl)c1C#N", "GFP signal change (wild-type ribosome)": "-4.85% (inactive)", "OD600 change": -10.8, "RFP signal change": -3.63},
      {"smiles": "CCS(=O)(=O)N1CC(=O)N2[C@H](C1)[C@@H](c1ccc(C#Cc3ccc(F)cc3)cc1)[C@@H]2CO", "GFP signal change (wild-type ribosome)": "-26.6% (inactive)", "OD600 change": -55.5, "RFP signal change": 8.02},
      {"smiles": "CO[C@@H]1CN(C)C(=O)c2cc(NS(=O)(=O)c3ccc(C)cc3)ccc2OC[C@H](C)N(Cc2nccs2)C[C@@H]1C", "GFP signal change (wild-type ribosome)": "-2.96% (inactive)", "OD600 change": -14.7, "RFP signal change": 7.3},
      {"smiles": "COCCNC(=O)/C(C#N)=C/c1nc(N(C)C)n(-c2ccc(F)cc2)c1Cl", "GFP signal change (wild-type ribosome)": "23.8% (inactive)", "OD600 change": 16.1, "RFP signal change": 2.57},
      {"smiles": "O=C(NCc1nnc(SCC(=O)N2CCCCCC2)o1)c1ccc(F)cc1", "GFP signal change (wild-type ribosome)": "3.73% (inactive)", "OD600 change": 9.68, "RFP signal change": 2.77},
      {"smiles": "CCN(CC)S(=O)(=O)c1cc(C(=O)Nc2cc(S(=O)(=O)N3CCOCC3)ccc2N2CCCC2)ccc1F", "GFP signal change (wild-type ribosome)": "-10.4% (inactive)", "OD600 change": -14.8, "RFP signal change": 1.19},
      {"smiles": "CC(=O)Nc1cccc(NC(=O)c2ccc3c(c2)CCN3S(C)(=O)=O)c1", "GFP signal change (wild-type ribosome)": "-1.52% (inactive)", "OD600 change": 7.81, "RFP signal change": 5.89},
      {"smiles": "N#C[C@@H]1[C@H](c2ccc(-c3cccnc3)cc2)[C@H](CO)N1C(=O)C1CC1", "GFP signal change (wild-type ribosome)": "1.69% (inactive)", "OD600 change": -1.23, "RFP signal change": 1.92},
      {"smiles": "OC[C@@H]1CN(Cc2ccc(F)cc2)C[C@H](n2cnc3c(NC4CCCC4)ncnc32)O1", "GFP signal change (wild-type ribosome)": "-15.1% (inactive)", "OD600 change": -8.49, "RFP signal change": 0.518},
      {"smiles": "COc1ccc(Cn2c(-c3ccc(Cl)cc3)c[n+]3ccccc23)cc1", "GFP signal change (wild-type ribosome)": "-31.8% (active)", "OD600 change": -12.7, "RFP signal change": 10},
      {"smiles": "CCNc1ccc(C(=O)OCC(=O)N2c3ccccc3NC(=O)C2(C)C)cc1[N+](=O)[O-]", "GFP signal change (wild-type ribosome)": "-25.9% (active)", "OD600 change": -16.2, "RFP signal change": -4.1}
    ]}
  ]
}
